Measured values as given in publication PMC11062922 (Nature Chemical Biology, 2023).
Read-outs that look alike come from different tables or passages of the source.

Assays:
AURKA = conditions: read-out: apparent Kd, n = 1
CHEK1 = conditions: read-out: apparent Kd, n = 1

Substance: Lestaurtinib
- potency estimated from few doses (AURKA; compound concentrations:100 nM and 1000 nM (sheet 'Lestaurtinib' of Supplementary Table 1),run:Lestaurtinib_02802_R1,Plate:MR029): 16.2 nM
- potency estimated from few doses (AURKA; compound concentrations:100 nM and 1000 nM (sheet 'Lestaurtinib' of Supplementary Table 1),run:Lestaurtinib_02802_R2,Plate:MR029): 15.9 nM
- potency estimated from few doses (AURKA; compound concentrations:100 nM and 1000 nM (sheet 'Lestaurtinib' of Supplementary Table 1),run:Lestaurtinib_02802_R3,Plate:MR029): 14.1 nM
- potency estimated from few doses (AURKA; compound concentrations:100 nM and 1000 nM (sheet 'Lestaurtinib' of Supplementary Table 1),run:Lestaurtinib_02896_R1,Plate:MR030): 15.4 nM
- potency estimated from few doses (AURKA; compound concentrations:100 nM and 1000 nM (sheet 'Lestaurtinib' of Supplementary Table 1),run:Lestaurtinib_02896_R2,Plate:MR030): 16.3 nM
- potency estimated from few doses (AURKA; compound concentrations:100 nM and 1000 nM (sheet 'Lestaurtinib' of Supplementary Table 1),run:Lestaurtinib_02896_R3,Plate:MR030): 16.2 nM
- potency estimated from few doses (AURKA; compound concentrations:100 nM and 1000 nM (sheet 'Lestaurtinib' of Supplementary Table 1),run:Lestaurtinib_03172_R1,Plate:MR031): 17 nM
- potency estimated from few doses (AURKA; compound concentrations:100 nM and 1000 nM (sheet 'Lestaurtinib' of Supplementary Table 1),run:Lestaurtinib_03252_R1,Plate:MR032): 16.3 nM
- potency estimated from few doses (AURKA; compound concentrations:100 nM and 1000 nM (sheet 'Lestaurtinib' of Supplementary Table 1),run:Lestaurtinib_03260_R1,Plate:MR033): 27.5 nM
- potency estimated from few doses (AURKA; compound concentrations:100 nM and 1000 nM (sheet 'Lestaurtinib' of Supplementary Table 1),run:Lestaurtinib_03260_R3,Plate:MR033): 22.2 nM
- potency estimated from few doses (CHEK1; compound concentrations:100 nM and 1000 nM (sheet 'Lestaurtinib' of Supplementary Table 1),run:Lestaurtinib_02339_R1,Plate:MR001): 99.6 nM
- potency estimated from few doses (CHEK1; compound concentrations:100 nM and 1000 nM (sheet 'Lestaurtinib' of Supplementary Table 1),run:Lestaurtinib_02339_R2,Plate:MR001): 72.8 nM
- potency estimated from few doses (CHEK1; compound concentrations:100 nM and 1000 nM (sheet 'Lestaurtinib' of Supplementary Table 1),run:Lestaurtinib_02339_R3,Plate:MR001): 71.3 nM
- potency estimated from few doses (CHEK1; compound concentrations:100 nM and 1000 nM (sheet 'Lestaurtinib' of Supplementary Table 1),run:Lestaurtinib_02364_R1,Plate:MR002): 67.1 nM
- potency estimated from few doses (CHEK1; compound concentrations:100 nM and 1000 nM (sheet 'Lestaurtinib' of Supplementary Table 1),run:Lestaurtinib_02364_R3,Plate:MR002): 86.4 nM
- potency estimated from few doses (CHEK1; compound concentrations:100 nM and 1000 nM (sheet 'Lestaurtinib' of Supplementary Table 1),run:Lestaurtinib_02367_R2,Plate:MR003): 78 nM
- potency estimated from few doses (CHEK1; compound concentrations:100 nM and 1000 nM (sheet 'Lestaurtinib' of Supplementary Table 1),run:Lestaurtinib_02381_R1,Plate:MR004): 78.7 nM
- potency estimated from few doses (CHEK1; compound concentrations:100 nM and 1000 nM (sheet 'Lestaurtinib' of Supplementary Table 1),run:Lestaurtinib_02381_R3,Plate:MR004): 61.8 nM
- potency estimated from few doses (CHEK1; compound concentrations:100 nM and 1000 nM (sheet 'Lestaurtinib' of Supplementary Table 1),run:Lestaurtinib_02407_R1,Plate:MR005): 73.9 nM
- potency estimated from few doses (CHEK1; compound concentrations:100 nM and 1000 nM (sheet 'Lestaurtinib' of Supplementary Table 1),run:Lestaurtinib_02407_R2,Plate:MR005): 71 nM
- potency estimated from few doses (CHEK1; compound concentrations:100 nM and 1000 nM (sheet 'Lestaurtinib' of Supplementary Table 1),run:Lestaurtinib_02422_R1,Plate:MR006): 70.8 nM
- potency estimated from few doses (CHEK1; compound concentrations:100 nM and 1000 nM (sheet 'Lestaurtinib' of Supplementary Table 1),run:Lestaurtinib_02422_R2,Plate:MR006): 31 nM
- potency estimated from few doses (CHEK1; compound concentrations:100 nM and 1000 nM (sheet 'Lestaurtinib' of Supplementary Table 1),run:Lestaurtinib_02422_R3,Plate:MR006): 76.2 nM
- potency estimated from few doses (CHEK1; compound concentrations:100 nM and 1000 nM (sheet 'Lestaurtinib' of Supplementary Table 1),run:Lestaurtinib_02437_R2,Plate:MR007): 67.9 nM
- potency estimated from few doses (CHEK1; compound concentrations:100 nM and 1000 nM (sheet 'Lestaurtinib' of Supplementary Table 1),run:Lestaurtinib_02437_R3,Plate:MR007): 17.2 nM
- potency estimated from few doses (CHEK1; compound concentrations:100 nM and 1000 nM (sheet 'Lestaurtinib' of Supplementary Table 1),run:Lestaurtinib_02438_R2,Plate:MR008): 88.5 nM
- potency estimated from few doses (CHEK1; compound concentrations:100 nM and 1000 nM (sheet 'Lestaurtinib' of Supplementary Table 1),run:Lestaurtinib_02438_R3,Plate:MR008): 99.8 nM
- potency estimated from few doses (CHEK1; compound concentrations:100 nM and 1000 nM (sheet 'Lestaurtinib' of Supplementary Table 1),run:Lestaurtinib_02443_R2,Plate:MR009): 94.3 nM
- potency estimated from few doses (CHEK1; compound concentrations:100 nM and 1000 nM (sheet 'Lestaurtinib' of Supplementary Table 1),run:Lestaurtinib_02473_R1,Plate:MR010): 72.2 nM
- potency estimated from few doses (CHEK1; compound concentrations:100 nM and 1000 nM (sheet 'Lestaurtinib' of Supplementary Table 1),run:Lestaurtinib_02473_R2,Plate:MR010): 70.2 nM
- potency estimated from few doses (CHEK1; compound concentrations:100 nM and 1000 nM (sheet 'Lestaurtinib' of Supplementary Table 1),run:Lestaurtinib_02482_R1,Plate:MR011): 78 nM
- potency estimated from few doses (CHEK1; compound concentrations:100 nM and 1000 nM (sheet 'Lestaurtinib' of Supplementary Table 1),run:Lestaurtinib_02482_R3,Plate:MR011): 92.6 nM
- potency estimated from few doses (CHEK1; compound concentrations:100 nM and 1000 nM (sheet 'Lestaurtinib' of Supplementary Table 1),run:Lestaurtinib_02487_R1,Plate:MR012): 69.6 nM
- potency estimated from few doses (CHEK1; compound concentrations:100 nM and 1000 nM (sheet 'Lestaurtinib' of Supplementary Table 1),run:Lestaurtinib_02487_R2,Plate:MR012): 86.9 nM
- potency estimated from few doses (CHEK1; compound concentrations:100 nM and 1000 nM (sheet 'Lestaurtinib' of Supplementary Table 1),run:Lestaurtinib_02487_R3,Plate:MR012): 87.7 nM
- potency estimated from few doses (CHEK1; compound concentrations:100 nM and 1000 nM (sheet 'Lestaurtinib' of Supplementary Table 1),run:Lestaurtinib_02496_R1,Plate:MR013): 92.6 nM
- potency estimated from few doses (CHEK1; compound concentrations:100 nM and 1000 nM (sheet 'Lestaurtinib' of Supplementary Table 1),run:Lestaurtinib_02496_R2,Plate:MR013): 79.6 nM
- potency estimated from few doses (CHEK1; compound concentrations:100 nM and 1000 nM (sheet 'Lestaurtinib' of Supplementary Table 1),run:Lestaurtinib_02566_R1,Plate:MR014): 88.2 nM
- potency estimated from few doses (CHEK1; compound concentrations:100 nM and 1000 nM (sheet 'Lestaurtinib' of Supplementary Table 1),run:Lestaurtinib_02566_R2,Plate:MR014): 75.6 nM
- potency estimated from few doses (CHEK1; compound concentrations:100 nM and 1000 nM (sheet 'Lestaurtinib' of Supplementary Table 1),run:Lestaurtinib_02566_R3,Plate:MR014): 66.8 nM
- potency estimated from few doses (CHEK1; compound concentrations:100 nM and 1000 nM (sheet 'Lestaurtinib' of Supplementary Table 1),run:Lestaurtinib_02572_R1,Plate:MR015): 89.7 nM
- potency estimated from few doses (CHEK1; compound concentrations:100 nM and 1000 nM (sheet 'Lestaurtinib' of Supplementary Table 1),run:Lestaurtinib_02584_R1,Plate:MR017): 76.9 nM
- potency estimated from few doses (CHEK1; compound concentrations:100 nM and 1000 nM (sheet 'Lestaurtinib' of Supplementary Table 1),run:Lestaurtinib_02584_R3,Plate:MR017): 87.5 nM
